Drawing on PubChem BioAssay, this text covers z-score and composite z-score for nine molecules.

A short description of assay [1]: A549 cell viability effects, profiling panel, calcein-AM fluorescence, 48 h, basal (AID 1162). Also: test concentration not given here. Particulars: higher = more signal.
Assay [2] can be described thus: adipocyte viability effects, profiling panel, cell-based, 3T3-L1 adipocytes, calcein-AM fluorescence, 48 h, basal (AID 1163). Also: test concentration not given here. Particulars: 3T3-L1 adipocytes viability, higher = more signal.
Assay [3] can be described thus: HepG2 cell viability effects, profiling panel, calcein-AM fluorescence, 48 h, basal (AID 1164). Also: test concentration not given here. Particulars: higher = more signal.
The nature of assay [4]: MM1S cell viability effects, profiling panel, calcein-AM fluorescence, 48 h, basal (AID 1165).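 Also: viability of MM1S multiple myeloma cells under basal unstimulated conditions; test concentration not given here.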 Particulars: higher = more signal.
A short description of assay [5]: basal RPMI8226 viability, no added stimulus, profiling panel, cell-based, calcein-AM fluorescence, 48 h, PK04 Diversity Set (AID 1166).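 Also: cells grown under basal conditions without added stimulus; test concentration not given here.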 Particulars: RPMI8226 myeloma viability, higher = more signal.
Assay [6] is described as follows: basal HepG2 mitochondrial membrane potential changes, profiling panel, cell-based, JC-1 fluorescence, 24 h, 100 nL compound (AID 1167). Also: test concentration not given here. Particulars: higher = more signal.
The nature of assay [7]: basal 3T3-L1 adipocyte mitochondrial potential changes, profiling panel, cell-based, JC-1 fluorescence, 3T3-L1 adipocytes, 24 h, 100 nL compound (AID 1168). Also: test concentration not given here. Particulars: JC-1 mitochondrial fluorescence, higher = more signal, called active from +8 up or from −8 down.
Assay [8] can be described thus: basal RPMI8226 mitochondrial membrane potential changes, profiling panel, cell-based, JC-1 fluorescence, 24 h, 100 nL compound (AID 1169). Also: test concentration not given here. Particulars: RPMI8226 myeloma, JC-1 mitochondrial potential fluorescence, higher = more signal.
Assay [9] can be described thus: basal MM1S mitochondrial membrane potential changes, profiling panel, cell-based, JC-1 fluorescence, 24 h, 100 nL compound (AID 1170). Also: test concentration not given here. Particulars: higher = more signal.
A short description of assay [10]: A549 lung cancer cell viability effects, profiling panel, resazurin fluorescence, 24 h, PK04 Diversity Set (AID 1171). Also: test concentration not given here. Particulars: higher = more signal, called active from +8 up or from −8 down. Background: The colour change of resazurin is a common sign of viable cells or microbes.
Assay [11] in a line: HepG2 liver cancer cell viability effects, profiling panel, resazurin fluorescence, 24 h, PK04 Diversity Set (AID 1172). Also: test concentration not given here. Particulars: higher = more signal.
Assay [12] can be described thus: basal S. cerevisiae growth modulation, no modifier, primary screen, OD600, strain BY4716, 24 h, basal condition (AID 1173). Particulars: OD600, 24 h, higher = more signal, called active from +8 up or from −8 down.
Assay [13] is described as follows: MM1S myeloma cell viability, profiling panel, resazurin fluorescence, basal, 24 h, PK04 Diversity Set (AID 1174).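 Also: MM1S multiple myeloma cell line; test concentration not given here.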 Particulars: higher = more signal, called active from +8 up or from −8 down.
Assay [14] addresses Dihydroorotate dehydrogenase (quinone), mitochondrial (Plasmodium falciparum (isolate 3D7)) (UniProt Q08210). The assay can be described thus: PfDHODH enzyme inhibitors, primary screen, biochemical, C-terminal His tag, absorbance 600 nm (AID 1175).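 Also: recombinant parasite enzyme with a five histidine tag at its C terminus; test concentration not given here.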 Particulars: DCIP absorbance 600 nm, higher = more signal, called active from +8 up or from −8 down.
Assay [15] can be described thus: P. aeruginosa biofilm formation inhibitors, primary screen, strain PAO1, LB-PBS medium, absorbance 600 nm (AID 1176). Also: test concentration not given here. Particulars: P. aeruginosa PAO1 growth/biofilm, A600, 12 h; higher = more signal.
The nature of assay [16]: S. cerevisiae RM11-1a growth modifiers, primary screen, strain RM11-1a, OD600, basal, 24 h (AID 1177).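 Also: cultures grown under basal conditions with no added stressor; test concentration not given here.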 Particulars: OD600, 24 h, higher = more signal, called active from +8 up or from −8 down.
The nature of assay [17]: E. coli acrAB mutant growth effects, primary screen, E. coli filamentation inducers, strain DRC39, OD650, 24 h (AID 1178).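 Also: growth measured as culture turbidity by optical density at 650 nm; test concentration not given here.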 Particulars: higher = more signal, called active from +8 up or from −8 down.
Assay [18] can be described thus: E. coli acrAB mutant growth effects, primary screen, E. coli filamentation inducers, strain DRC39, OD650, 48 h (AID 1179).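 Also: screen aims at cell division blockers that make cells filament.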 Particulars: E. coli DRC39 delta-acrAB growth, higher = more signal, called active from +8 up or from −8 down.
Assay [19] can be described thus: RPMI8226 myeloma cell viability, profiling panel, resazurin fluorescence, basal, 24 h, PK04 Diversity Set (AID 1180).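 Also: RPMI8826 multiple myeloma cell line at 5000 cells per well; test concentration not given here.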 Particulars: higher = more signal.
Assay [20] deals with E3 ubiquitin-protein ligase XIAP (Homo sapiens) (UniProt P98170). The assay can be described thus: XIAP binders, primary screen, biophysical, small-molecule microarray, fluorescence 635 nm (AID 1181).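 Also: score merges 667 nm emission and signal to noise over triplicate slides.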 Particulars: small-molecule microarray binding, higher = more signal.
E3 ubiquitin-protein ligase XIAP (Homo sapiens), sequence (P98170 whole entry, looked up): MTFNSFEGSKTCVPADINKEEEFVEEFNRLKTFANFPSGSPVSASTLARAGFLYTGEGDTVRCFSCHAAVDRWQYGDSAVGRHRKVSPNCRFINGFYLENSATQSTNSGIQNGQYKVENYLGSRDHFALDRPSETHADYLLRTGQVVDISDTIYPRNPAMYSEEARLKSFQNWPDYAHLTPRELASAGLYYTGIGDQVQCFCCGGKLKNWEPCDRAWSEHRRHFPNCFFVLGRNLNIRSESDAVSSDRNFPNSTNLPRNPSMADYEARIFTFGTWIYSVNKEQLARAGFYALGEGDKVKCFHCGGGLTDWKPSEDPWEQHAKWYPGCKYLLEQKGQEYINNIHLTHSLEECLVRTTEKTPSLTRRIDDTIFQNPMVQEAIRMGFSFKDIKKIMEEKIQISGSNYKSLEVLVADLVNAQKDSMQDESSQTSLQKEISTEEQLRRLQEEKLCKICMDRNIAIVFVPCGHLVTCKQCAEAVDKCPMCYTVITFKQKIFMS

The source made the active and inactive calls. Unless noted, no rule for the calls is given here.

Dihydroorotate dehydrogenase (quinone), mitochondrial (Plasmodium falciparum (isolate 3D7)), sequence (Q08210 whole entry, looked up): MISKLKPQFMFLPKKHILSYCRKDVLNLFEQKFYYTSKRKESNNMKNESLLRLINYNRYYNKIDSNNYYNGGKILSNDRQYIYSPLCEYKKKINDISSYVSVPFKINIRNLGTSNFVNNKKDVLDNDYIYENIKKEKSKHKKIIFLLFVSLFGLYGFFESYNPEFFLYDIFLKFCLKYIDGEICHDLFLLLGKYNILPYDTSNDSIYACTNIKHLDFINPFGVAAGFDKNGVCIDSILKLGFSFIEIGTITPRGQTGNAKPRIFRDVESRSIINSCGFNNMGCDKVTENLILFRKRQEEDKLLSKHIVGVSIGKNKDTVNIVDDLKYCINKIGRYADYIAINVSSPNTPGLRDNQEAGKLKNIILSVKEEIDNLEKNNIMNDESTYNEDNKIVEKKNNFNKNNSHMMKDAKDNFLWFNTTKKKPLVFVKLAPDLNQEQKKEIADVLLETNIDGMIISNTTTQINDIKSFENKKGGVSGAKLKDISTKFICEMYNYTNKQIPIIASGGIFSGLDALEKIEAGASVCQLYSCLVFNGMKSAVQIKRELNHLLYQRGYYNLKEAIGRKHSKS

With `C=C(CCCC)/C(=C/C[C@@H](OC(C)=O)c1ccc(CO)o1)c1cc(C(=O)OC)ccc1OC`, the z-score is 0.813 in assay [1]; -0.504 in assay [2]; 0.882 in assay [3]; -1.81 in assay [4]; -0.564 in assay [5]; 0.152 in [6]. Moreover, the z-score in assay [7] is -0.573 (inactive); in assay [8] it was 0.507; in assay [9], -1.36; in assay [10], 0.111 (inactive); in assay [11] it was -0.345; in assay [12], -1.63 (inactive). Also, the z-score in assay [13] is -0.493 (inactive); in assay [15], 1.23 (inactive); in assay [16], 0.0168 (inactive); in assay [17], -0.122 (inactive); in [18], -0.194 (inactive); in assay [19] it was 0.0716. The composite z-score in assay [14] was -2.63 (inactive); in assay [20], -0.0367.
For `CC(C)C[C@@H]1NC(=O)[C@H]2C[C@@H](C(=O)NCCCCCC[N+](C)(C)C)[C@@H](c3cccc(OCCO)c3)N2C1=O`, the z-score was -0.53 in [1]; 0.282 in assay [2]; 0.0659 in [3]; -0.804 in assay [4]; -0.0361 in assay [5]; -0.474 in assay [6]. For the same molecule, the z-score is 0.0908 (inactive) in assay [7]; -0.271 in assay [8]; -0.34 in assay [9]; 1.24 (inactive) in assay [10]; 1.15 in assay [11]; -0.703 (inactive) in assay [12]. Further, the z-score in assay [13] was 0.288 (inactive); in assay [15] it was -0.819 (inactive); in assay [16] it was -0.215 (inactive); in [17], 0.481 (inactive); in assay [18], 0.442 (inactive); in [19], 0.571. In addition, the figures for the composite z-score in assay [14] and in [20] were -1.16 (inactive) and -0.188, respectively.
Consider `C=CC[C@]1(C(=O)N(C)C)N=C(c2ccc(OCCCO)cc2)O[C@H]1c1ccccc1N=[N+]=[N-]`, for which the z-score in assay [1] was -0.363; in [2] it was -0.768; in assay [3], -0.2; in assay [4] it was -0.995; in assay [5] it was -1.85; in assay [6] it was -0.358. The z-score in [7] was 0.0159 (inactive); in assay [8], -0.886; in assay [9] it was -1.23; in assay [10], -0.302 (inactive); in assay [11], 0.146; in assay [12], 0.136 (inactive). Moreover, the z-score is -1.54 (inactive) in assay [13]; 0.286 (inactive) in assay [15]; 0.446 (inactive) in [16]; -0.0751 (inactive) in assay [17]; -0.179 (inactive) in [18]; -1.32 in [19]. Besides, the results for the composite z-score in [14] and in assay [20] were 0.25 (inactive) and 0.121, respectively.
As to `CC(C)C(=C=CC[C@H](O)c1ccc(OCCO)cc1)C[C@H](O)c1cc(Cl)cc(Cl)c1O`, the z-score was 0.648 in [1]; 0.831 in assay [2]; -0.627 in [3]; -3.41 in [4]; -3.74 in [5]; -1.77 in [6]. Moreover, the z-score is -0.132 (inactive) in assay [7]; -0.124 in assay [8]; -0.66 in assay [9]; 0.885 (inactive) in [10]; 0.918 in [11]; -5.12 (inactive) in assay [12]. In addition, the z-score in assay [13] is -1.31 (inactive); in assay [15] it was -0.21 (inactive); in assay [16] it was -0.2 (inactive); in assay [17] it was 1.14 (inactive); in assay [18], 0.476 (inactive); in assay [19], -0.576. Moreover, the composite z-score in [14] is -2.84 (inactive); in assay [20], 0.0338.
For `CN1C(=O)[C@@]2(CCS(=O)(=O)c3ccccc3)N=C(c3ccc(OCCCO)cc3)O[C@H]2c2ccccc21`, the z-score is 0.524 in assay [1]; 1.1 in assay [2]; -0.0319 in [3]; -0.624 in assay [4]; -0.517 in assay [5]; 0.214 in assay [6]. The z-score in assay [7] is 0.426 (inactive); in assay [8] it was -0.776; in assay [9], 0.111; in assay [10] it was -0.254 (inactive); in [11], 0.316; in assay [12] it was 0.369 (inactive). Further, the z-score in assay [13] is 0.718 (inactive); in assay [15], -0.469 (inactive); in assay [16], 0.64 (inactive); in assay [17], 0.606 (inactive); in [18], 0.946 (inactive); in assay [19] it was -1.09. The composite z-score in assay [14] is 0.0865 (inactive); in assay [20] it was 0.205.
Take `C=CCOC(=O)[C@@H]1[C@H]2C(=O)O[C@H](c3ccccc3)[C@H](c3ccccc3)N2[C@H](c2ccc(OCCOC(=O)[C@H]3C[C@H]4C(=O)N[C@@H](CCCC[N+](C)(C)C)C(=O)N4[C@H]3c3ccc(O)cc3)cc2)[C@@]12C(=O)Nc1ccc(I)cc12`: the z-score in assay [1] was -0.105; in assay [2], -1.19; in assay [3] it was -0.591; in assay [4], -0.477; in [5] it was -0.362; in assay [6] it was -2.03. Moreover, the z-score in [7] was 0.178 (inactive); in [8], -0.275; in assay [9], -1.13; in assay [10], -0.173 (inactive); in assay [11] it was -0.792; in [12], 1.47 (inactive). Besides, the z-score in assay [13] is -0.706 (inactive); in assay [15], 2.01 (inactive); in [16] it was 2.12 (inactive); in assay [17], -0.877 (inactive); in assay [18], -1.37 (inactive); in [19], -0.578. Moreover, the values for the composite z-score in [14] and in assay [20] were -0.353 (inactive) and 0.0623, respectively.
For the molecule `CN1C2C=C(CCCO)C(C3C(=O)N(C(N)=O)C(=O)C32)C1c1cccs1` (stereo not given), the z-score was -0.452 in assay [1]; -0.086 in assay [2]; -0.099 in assay [3]; -0.542 in assay [4]; 0.204 in assay [5]; -0.742 in [6]. Also, the z-score was -1 (inactive) in [7]; 1.17 in [8]; -0.0274 in assay [9]; -0.268 (inactive) in [10]; -1 in assay [11]; 0.53 (inactive) in assay [12]. Also, the z-score in [13] was -0.135 (inactive); in assay [15], -0.329 (inactive); in assay [16], 1.37 (inactive); in assay [17] it was -0.967 (inactive); in assay [18], -0.837 (inactive); in assay [19], -0.69. The composite z-score in assay [14] was 0.837 (inactive); in assay [20], 3.82.
For `O=C(O)[C@H](Cc1ccccc1)n1cc(-c2ccccn2)nn1`, the z-score in [1] was -0.529; in [2], 0.039; in assay [3], -0.129; in assay [4] it was 0.228; in [5], -0.608; in assay [6], 0.237. For the same molecule, the z-score in assay [7] was 1.56 (inactive); in assay [8] it was -0.166; in assay [9], -0.263; in assay [10], 0.507 (inactive); in assay [11] it was 0.535; in [12], -0.65 (inactive). Besides, the z-score was 0.365 (inactive) in [13]; -0.476 (inactive) in assay [15]; 0.911 (inactive) in assay [16]; -0.256 (inactive) in assay [17]; 0.23 (inactive) in assay [18]; 0.373 in assay [19]. The composite z-score in assay [14] is -0.435 (inactive); in assay [20] it was 0.122.
In the case of `O=c1cccc(-c2ccc(C(F)(F)F)cc2)o1`, the z-score was -1.24 in assay [1]; -0.843 in assay [2]; -0.701 in [3]; 0.506 in [4]; -1.02 in assay [5]; -0.487 in [6]. Moreover, the z-score in [7] is 1.75 (inactive); in assay [8] it was 0.942; in assay [9], -0.507; in assay [10], 0.374 (inactive); in [11], -0.0559; in assay [12] it was -9.38 (active). Also, the z-score in assay [13] was 0.0889 (inactive); in [15], 0.0767 (inactive); in assay [16] it was -0.962 (inactive); in [17], -0.865 (inactive); in assay [18], -0.325 (inactive); in assay [19], 0.263. For the same molecule, the figures for the composite z-score in assay [14] and in [20] were -0.723 (inactive) and 0.0535, respectively.
